Pf growth 96h – Primary qHTS for delayed death inhibitors of the malarial parasite plastid, 96 hour incubation; P. falciparum luciferase reporter growth, 96 h; Potency, µM (titrated, usually from 28.7 µM), for the others: at the top dose activity change, negative = inhibition, usual class: inhibitors; 6.9% of 320,000 active; AID 504834, 2011; further: potency means the concentration at half of the fitted maximal effect; on the % scale 0 is the no-effect control and ±100 the full control effect
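Delayed-death screen, second-generation endpoint: infected erythrocytes, 2% hematocrit, 0.05% parasitemia final; 96 hours at 37 C, 5% CO2; luciferase detection reagent; luminescence decrease equals reduced growth.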
Pf growth 48h – Primary qHTS for delayed death inhibitors of the malarial parasite plastid, 48 hour incubation | P. falciparum luciferase growth in erythrocytes, 48 h | Potency, µM (titrated, usually from 28.7 µM), for the others: at the top dose activity change, negative = inhibition, most hits filed as inhibitors | 5.9% of 310,000 active; further: potency means the concentration at half of the fitted maximal effect; on the % scale 0 is the no-effect control and ±100 the full control effect
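Luciferase-expressing P. falciparum in infected erythrocytes (2% hematocrit, 0.1% parasitemia final) in RPMI 1640/0.5% Albumax were exposed to compound for 48 hours at 37 C, 5% CO2; growth read as luminescence.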
LmPK inh – qHTS Assay for Inhibitors of Leishmania Mexicana Pyruvate Kinase (LmPK); Potency, µM (titrated, usually from 57.5 µM), inactives show at the top dose activity change, negative = inhibition, actives largely listed as inhibitors; Q27686; AID 1721, 2009; purified LmPK, Kinase-Glo ATP luminescence, 1 h; 0.37% of 290,000 active; further: potency means the concentration at half of the fitted maximal effect; on the % scale 0 is the no-effect control and ±100 the full control effect
Target sequence (Q27686 whole entry, looked up): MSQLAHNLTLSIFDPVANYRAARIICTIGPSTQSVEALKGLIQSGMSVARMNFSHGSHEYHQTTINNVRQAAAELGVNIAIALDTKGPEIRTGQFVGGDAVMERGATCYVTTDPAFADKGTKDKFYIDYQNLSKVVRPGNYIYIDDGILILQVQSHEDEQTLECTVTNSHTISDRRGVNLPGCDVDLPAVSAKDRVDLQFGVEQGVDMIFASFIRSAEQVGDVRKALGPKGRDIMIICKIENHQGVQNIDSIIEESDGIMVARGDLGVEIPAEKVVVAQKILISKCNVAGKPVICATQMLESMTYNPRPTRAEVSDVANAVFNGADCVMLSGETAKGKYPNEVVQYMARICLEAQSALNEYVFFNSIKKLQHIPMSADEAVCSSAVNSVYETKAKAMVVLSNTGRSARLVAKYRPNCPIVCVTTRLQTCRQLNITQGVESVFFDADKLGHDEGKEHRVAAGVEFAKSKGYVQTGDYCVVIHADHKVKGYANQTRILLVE
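0.1 nM LmPK, 0.5 mM PEP, 0.1 mM ADP; 50 mM imidazole pH 7.2, 7 mM MgCl2, 50 mM KCl; 1 h RT. Kinase-Glo luminescence readout, normalized to no-enzyme (full inhibition) and uninhibited wells.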
Shiga inhibitor – A qHTS for Small Molecule Inhibitors of Shiga Toxin; Vero cells, Shiga toxin protein synthesis inhibition reporter; inhibition, % at 38.7 µM; 9.2% of 290,000 active; AID 2315, 2010; in the data active means inhibition mostly above about 28%, no sharp cut-off; inactive means mostly below about 43%; further: 0% is about no effect
Cycloheximide cs – Cycloheximide Counterscreen for Small Molecule Inhibitors of Shiga Toxin. 12% of 300,000 active. max response, %. cell reporter, cycloheximide protein synthesis inhibition counterscreen; in the data active means max response mostly above about 13%, no sharp cut-off; inactive means mostly below about 14%; further: read at 38.3 µM for the half of the compounds with a filed dose; 0% is about no effect
* = called active by the depositor; i = inactive; ? = inconclusive; . = no result given; + = active, no number; [ ] = another dose, or the depositor's remark. An excerpt weighted towards active compounds, which were near 22% of everything screened. Unless noted, the call rests on the fitted dose curve; in most records, active means well fitted inhibition curve with a large enough effect; inconclusive means small, poorly fitted or top-dose-only effect, or another doubt; inactive means no such curve, though single readings can be large or run the other way.

SMILES	Pf growth 96h	Pf growth 48h	LmPK inh	Shiga inhibitor	Cycloheximide cs
COc1ccc(-c2nnc3n2N=C(c2c(OC)cccc2OC)CS3)cc1	.	.	.	9	15
O=C(Nc1ccc(NC(=O)N2CCN(c3ccccc3O)CC2)cc1)N1CCN(c2ccccc2O)CC1	5.9µM*	?	3%	4	-4
O=C(O)c1cccc2c(/C=N/Nc3ccccn3)c[nH]c12	93%	83%	-20%	70*	39*
Cc1cc(OC(C)C(=O)NCc2cccnc2)c2c3c(c(=O)oc2c1)CCC3 (centres undefined)	10µM*	?	-1%	-3	-2
CCC(C(=O)NCc1cccnc1)c1ccccc1 (centres undefined)	?	2%	1%	-8	-6
CCOCCc1nn2c(=O)cc(CSCC(=O)Nc3cc(C)cc(C)c3)nc2s1	-9%	2%	4%	-2	-5
CCOC(=O)N1CCN(C(=O)CSc2cc(C)nc3c(-c4ccccc4OC)c(C)nn23)CC1	11%	4.7µM*	2%	-1	-2
C=CCn1cc(/C=N/Nc2nc3ccccc3[nH]2)c2ccccc21	83%	?	0%	74*	40*
O=C(Nc1cccc([N+](=O)[O-])c1)c1ccncc1	-19%	44%	-10%	-7	-2
Cc1oc2cc(O)ccc2c(=O)c1Oc1ccc2ccccc2c1	-4%	19%	6%	38*	13
Cc1cccc(N2CCN(C(=O)C3CC(=O)N(C4CCCC4)C3)CC2)c1C (centres undefined)	?	38%	1%	25	13
Nn1c(SCc2ccccc2F)nnc1-c1cccnc1	124%	112%	-6%	75*	40*
CCC(C(=O)NCc1ccccn1)n1c2ccccc2c2nc(=O)cc(C)n21 (centres undefined)	1%	7%	-3%	-4	-2
O=C(N/N=C/c1ccccn1)c1cc([N+](=O)[O-])cc([N+](=O)[O-])c1	23%	?	0%	-5	8
CCn1c(SCc2ccccc2)nc2cc(S(N)(=O)=O)ccc21	-1%	40%	1%	-10	-3
COc1ccc(NCc2ccc(OC)c(Cn3ccnc3)c2)c(OC)c1	8%	?	2%	4	2
Cc1cc(C(=O)NCCC(C)C)c2ccccc2n1	35%	0%	-3%	-1	1
O=C(Nc1nnc(C2CC2)s1)C1Cc2ccccc2CN1S(=O)(=O)c1cccs1 (centres undefined)	?	?	0%	75*	17*
N#Cc1ccccc1OCCOCCNC1CCCC1	44%	31%	-5%	-4	-1
COC(=O)c1cc2sc(Cl)cc2n1CC(=O)Nc1ccc(OC)c(OC)c1OC	21%	0.41µM*	5%	16	-3
COc1ccccc1C(CCN(Cc1cccs1)C(C)=O)c1ccco1 (centres undefined)	13µM*	7.4µM*	1%	15	-7
Cc1noc(C)c1-c1ccc2ncnc(NCc3ccc(C(F)(F)F)cc3)c2c1	.	.	.	15	-1
COc1ccc(CCNC(=O)c2cc(C3CC3)nc3c2cnn3C(C)C)cc1OC	2.3µM*	?	.	.	.
CC(C)(C)OC(=O)[C@H](Cc1ccccc1)NC(=O)c1nc[nH]c1C(=O)N[C@@H](Cc1ccccc1)C(=O)OC(C)(C)C	?	12µM*	2%	-8	-5
CN(C)c1ccc(CN(C(=O)C2COc3ccccc3O2)C2CCS(=O)(=O)C2)cc1 (centres undefined)	5.2µM*	?	5%	-5	4
SMILES	Pf growth 96h	Pf growth 48h	LmPK inh	Shiga inhibitor	Cycloheximide cs
CC(C)c1ccccc1NC(=O)CSc1n[nH]c(=O)n1C1CC1	-19%	-1%	.	.	.
CCn1cc([N+](=O)[O-])c(C(=O)N2N=C(c3ccc(O)c(OC)c3)CC2c2ccccc2O)n1 (centres undefined)	15µM*	?	0%	27	17
COc1cc2c(cc1NC(=O)C(C)Sc1ccc(NC(C)=O)cc1)oc1ccccc12 (centres undefined)	?	-23%	2%	12	21*
Cc1ccc(-c2cc(C(=O)Nc3sc4c(c3C(=O)NCc3ccco3)CCC4)[nH]n2)c(O)c1	?	?	4%	17	5
BrC(=C\c1ccccc1)/C=N/n1cnnc1	26%	10µM*	-4%	31*	43*
O=C(NCC(=O)N1CCCC1)c1ccc(Cl)cc1	-13%	12%	2%	27*	16*
N#CC1(C#N)CC(C=O)=C(N)C1(C#N)CC(=O)C12CC3CC(CC(C3)C1)C2 (centres undefined)	?	?	3%	-14	-5
CC(C)(C)c1cc(C(=O)N/N=C/c2ccc(-c3ccccc3[N+](=O)[O-])o2)n[nH]1	10µM*	12µM*	11%	45	26*
CC(C)Oc1ccc(CCN=C(N)N=C(N)N)cc1Cl	?	9%	1%	51*	29*
Cc1nc2sc3c(c2c2nnc(SCC(=O)NCc4ccco4)n12)CCCC3	16%	-13%	0%	+	28*
CCCCOc1ccc(C(=O)N=c2sccn2C)cc1OC	69%	87%	4%	65*	44*
O=C(NC(=S)Nc1ccc2c(c1)OCCO2)c1cccc(Br)c1	25%	258%	-3%	74*	74*
CCn1c(=O)cc(SCC(=O)N(C)Cc2ccccc2)c2ccccc21	?	.	0%	-16	-6
O=C(c1nc2ccccn2c1CN1CCCC(OCc2ccccc2)C1)N1CCCC1 (centres undefined)	-10%	0%	7%	-4	-4
COc1ccccc1C/C(N)=N/OC(=O)c1ccc(C)c([N+](=O)[O-])c1	?	?	-3%	5	-4
N#C/C(=C\c1ccc(OCCN2CCOCC2)cc1)C(=O)Nc1ccccc1F	108%	3%	-9%	-16	15
Cc1ccc(N=Nc2c(O)n(CN3CCOCC3)c3ccccc23)cc1	i	-1%	-3%	106*	63*
O=[N+]([O-])c1ccc(-n2cnc3ccccc32)c([N+](=O)[O-])c1	38%	?	19%	-3	-1
NC[C@@H]1O[C@@H](O[C@H]2[C@H](O)[C@H](O[C@@H]3O[C@H](CO)[C@@H](O)[C@H](N)[C@@H]3O)[C@@H](N)C[C@H]2N)[C@H](N)C[C@@H]1O	11%[12.8 µM]	-8%[12.8 µM]	.	.	.
COc1ccc(CCNC(=O)Cn2nnc(C(=O)Nc3cc(C)ccc3C)c2N)cc1OC	?	8%	-8%	-6	-10
C/C(=N\NC(=O)c1cccs1)c1ccc(C(=O)O)s1	39%	97%	1%	83*	64*
O=C(NCc1ccccn1)C(=O)Nc1nc(-c2ccccc2)cs1	-5%	16%	3%	23	-3
CCCCOc1ccc(C(=O)OCC(=O)NC2CCCC2)cc1	24%	2%	-3%	-11	-5
CCOc1cc(-c2cc(-c3ccccc3)nc(N)c2C#N)ccc1O	?	.	3%	-26	11

Compound activity as filed in PubChem BioAssay.
